Screening data: PubChem, National Center for Advancing Translational Sciences (NCATS)
In the library only some 5.8% were active in any assay of this set; here they are far more common.
TRPV1 potentiator: potentiators of human vanilloid receptor 1 (TRPV1). Q8NER1. TRPV1-expressing cells, Fluo-8 calcium influx, capsaicin EC20 potentiation. potentiation, % at 8.33 µM. 320,000 tested, 0.02% active. AID 540277; in the data active = potentiation above about 80%; inconclusive = between about 30% and that limit; also: 0% is about no effect
Target sequence (Q8NER1 whole entry, looked up): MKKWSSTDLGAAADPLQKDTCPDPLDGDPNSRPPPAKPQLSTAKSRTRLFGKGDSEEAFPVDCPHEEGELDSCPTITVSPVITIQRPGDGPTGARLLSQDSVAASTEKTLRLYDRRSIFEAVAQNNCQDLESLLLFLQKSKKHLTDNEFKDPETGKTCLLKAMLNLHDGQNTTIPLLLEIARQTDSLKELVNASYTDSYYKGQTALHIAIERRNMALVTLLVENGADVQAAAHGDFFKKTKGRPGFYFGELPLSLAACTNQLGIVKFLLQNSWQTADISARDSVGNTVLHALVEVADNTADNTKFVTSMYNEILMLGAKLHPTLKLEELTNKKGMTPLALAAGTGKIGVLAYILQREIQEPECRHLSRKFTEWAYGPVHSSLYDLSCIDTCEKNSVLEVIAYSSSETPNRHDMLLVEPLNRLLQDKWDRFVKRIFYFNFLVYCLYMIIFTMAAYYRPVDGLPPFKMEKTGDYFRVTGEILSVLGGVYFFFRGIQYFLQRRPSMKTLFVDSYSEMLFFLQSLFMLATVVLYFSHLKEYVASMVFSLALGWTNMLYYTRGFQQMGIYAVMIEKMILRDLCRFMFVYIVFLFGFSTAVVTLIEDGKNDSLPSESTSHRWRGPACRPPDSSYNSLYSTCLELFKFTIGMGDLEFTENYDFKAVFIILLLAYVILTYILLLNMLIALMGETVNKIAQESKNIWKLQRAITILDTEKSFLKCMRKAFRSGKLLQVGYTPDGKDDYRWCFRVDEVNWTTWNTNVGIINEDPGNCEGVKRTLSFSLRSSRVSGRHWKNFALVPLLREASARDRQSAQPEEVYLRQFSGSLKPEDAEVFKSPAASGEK
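Fluo-8 calcium influx in TRPV1-expressing cells, kinetic read (ex 480/em 520 nm). Compound added and read 3 min for agonist activity, followed by capsaicin at EC20 final and 2 min further read for enhancement.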
Gal4-VP16 FLuc: Gal4-VP16 reporter inhibition counter-screen; Drosophila S2 Gal4-VP16 UAS-luciferase, luminescence, 20 h; Potency, µM (titrated, usually from 53.6 µM), inactives show top-dose activity, negative = inhibition, hits mostly inhibitors; 310,000 tested, 3.5% active;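 also: Gal4-VP16 expression switched on by copper sulfate through the metallothionein promoter; potency is read from the fitted curve at half-maximal effect; % is scaled to controls: 0 for no effect and ±100 for the full control effect; nearly all actives have a fitted effect of over 50% in size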
RORg inh: inhibitors of mouse ROR gamma transcriptional activity. 310,000 tested, 5.4% active. AID 2551. Potency, µM (highest dose often 53.6 µM), for the others: top-dose activity change, negative = inhibition, usual class: inhibitors. Drosophila S2 Gal4-RORgamma UAS-luciferase reporter, 20 h. P51450; also: potency is read from the fitted curve at half-maximal effect; % is scaled to controls: 0 for no effect and ±100 for the full control effect; nearly all actives have a fitted effect of over 60% in size
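Compounds are pin-transferred onto Drosophila Schneider cells expressing a copper-inducible Gal4–ROR gamma transactivation domain fusion. After 1 hr, copper sulfate is added to 700 uM final; luciferase is read 20 hr later.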
TRPV1 agonist: activates the human vanilloid receptor TRPV1; 320,000 tested, 0.19% active; activation, % at 8.33 µM; TRPV1-expressing cells, Fluo-8 calcium influx, agonist mode; in the data active = activation above about 80%; inconclusive = between about 30% and that limit; also: 0% is about no effect
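Cells expressing TRPV1 were dye-loaded with Fluo-8 and read kinetically: 10 s baseline, 3 min after compound (agonist portion), then 2 min after EC20 capsaicin (allosteric enhancer portion). Calcium-bound dye fluorescence at 480/520 nm.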
uPA surface inh: cell surface uPA generation inhibition; Potency, µM (highest dose often 38.3 µM), for inactives: at the highest dose activity change, negative = inhibition, usual class: inhibitors; 330,000 tested, 0.31% active; cell surface uPA generation assay, qHTS; active = well fitted inhibition curve with a large enough effect; inconclusive = small, poorly fitted or top-dose-only effect; inactive = no such curve, though single readings can be large or run the other way; tested in mouse RAW 264.7 cells; also: potency is read from the fitted curve at half-maximal effect; % is scaled to controls: 0 for no effect and ±100 for the full control effect; nearly all actives have a fitted effect of over 55% in size
The depositor's hits bear a star; ? = inconclusive; · = no result shown; [ ] = another dose, or the depositor's remark. Unless noted, calls follow the shape of the dose curve; as a rule, active = well fitted curve in the direction sought with a large enough effect; inconclusive = small, poorly fitted or top-dose-only effect, or another doubt; inactive = no such curve, though single readings can be large; an effect the other way counts as inactive or inconclusive.

SMILES	TRPV1 potentiator	Gal4-VP16 FLuc	RORg inh	TRPV1 agonist	uPA surface inh
CCCNC(=S)Nc1ccc(CC(=O)OC)cc1	3.4	6.8%	-40.3%	2.3	1.0%
COCCNc1nc(-c2cc(C)c(C)cc2C)cs1	6.6	?	?	20.3	2.8%
CCOc1cc(NC(=S)Nc2cccc(OC)c2)c(OCC)cc1NC(=O)c1ccc(C)cc1	·	15.8µM*	7.94µM*	·	·
Cc1nc2cc(-c3cccc(F)c3)nn2c(C)c1CCC(=O)NC(C)CCc1ccco1 (stereo not drawn)	-3.6	-2.3%	11.2µM*	0.4	-8.5%
COc1ccc(-c2cnn3c(N)c(S(=O)(=O)C(C)(C)C)cnc23)cc1	10.3	?	11.2µM*	-1.1	·
CC(C)C1NC(C(=O)O)Cc2c1[nH]c1ccccc21 (stereo not drawn)	3.6	3.0%	-9.9%	3.3	-3.4%
CCN1CCN(C(=O)c2cc(-c3ccc(Cl)s3)nc3ccccc23)CC1	8.2	·	·	0.7	-20.1%
O=S(=O)(c1ccc(Br)cc1)N1CCN(Cc2ccco2)CC1	-16.3	·	·	14.2	3.3%
OC(c1ccccc1)(c1ccccc1)C1CCN(C(=S)NCCc2ccccc2)CC1	1.5	?	12.6µM*	1.5	3.4%
COc1ccc(OC)c(S(=O)(=O)Nc2ccc(Oc3ccccc3)cc2)c1	-10.7	6.31µM*	?	12.8	·
O=C(Cc1ccc(F)cc1)Oc1ccc(C(=S)N2CCCC2)cc1	-3.2	0.9%	13.6%	3.8	1.4%
COc1ccccc1NS(=O)(=O)c1ccc(-c2cnc(C3CC3)o2)cc1	?	-1.0%	-5.8%	0.5	?
COc1ccc(-c2nc3cnc(Nc4cccc(OC)c4)nc3n(C[C@H]3CCCO3)c2=O)cc1	·	-8.4%	-5.1%	·	·
Cc1cc2cc(C)c(NCCNC(=O)c3cccs3)nc2cc1C	0.7	-1.8%	5.3%	23.5	0.7%
CSCC[C@H](N)C(=O)N[C@@H](CCC(=O)O)C(=O)N[C@H](C(=O)NCC(=O)N[C@@H](Cc1c[nH]c2ccccc12)C(=O)N[C@@H](Cc1ccc(O)cc1)C(=O)N[C@@H](CCCNC(=N)N)C(=O)N[C@@H](CO)C(=O)N1CCC[C@H]1C(=O)N[C@@H](Cc1ccccc1)C(=O)N[C@@H](CO)C(=O)N[C@@H](CCCNC(=N)N)C(=O)N[C@H](C(=O)N[C@H](C(=O)N[C@@H](Cc1cnc[nH]1)C(=O)N[C@@H](CC(C)C)C(=O)N[C@@H](Cc1ccc(O)cc1)C(=O)N[C@@H](CCCNC(=N)N)C(=O)N[C@@H](CC(N)=O)C(=O)NCC(=O)N[C@@H](CCCCN)C(=O)O)C(C)C)C(C)C)C(C)C	·	-6.6%	0.9%	·	·
Cc1nc(SCC(=O)N2c3ccccc3Sc3ccccc32)n[nH]1	-8.0	3.5%	2.4%	3.2	7.9%
O=C(N/N=C/C1CC=CCC1)c1ccccc1O (stereo not drawn)	-7.0	?	11.2µM*	6.9	-6.0%
CC(C)(C)c1ccc(/C=N/Nc2ccc(C(=O)O)cc2)cc1	2.1	17.8µM*	0.02µM*	1.4	8.6%
COc1ccc(OC[C@@H](O)CNC(=O)c2cccc3c2C(=O)c2ccc(Cl)cc2S3(=O)=O)cc1	?	·	·	-3.8	-2.3%
S=c1[nH]nc(C2CCCCC2)n1/N=C/c1cccc(Cl)c1Cl	-9.6	5.01µM*	3.55µM*	-2.5	-0.7%
C/C(=N\Nc1nc(C(C)(C)C)cs1)c1ccccc1	-2.5	·	·	8.4	-27.1%
Cc1cccc(NC(=S)NCc2ccccc2Cl)c1C	-15.3	3.98µM*	5.01µM*	25.0	-2.3%
Cc1ccc(OC(=O)c2cccc(S(=O)(=O)N3CCN(C)CC3)c2)c(Br)c1	-5.2	3.5%	1.0%	12.9	-8.0%
COC(=O)N/N=C/c1sc(N2CCCCC2)nc1-c1cccs1	5.1	0.794µM*	10µM*	1.0	2.7%
Cc1ccc(N=Nc2cc(C)ccc2O)c(C)c1	-9.1	-3.8%	-20.2%	-2.9	5.6%
SMILES	TRPV1 potentiator	Gal4-VP16 FLuc	RORg inh	TRPV1 agonist	uPA surface inh
CC(C)c1cc(C(=O)NNC(=S)NCc2ccco2)c(O)c(C(C)C)c1	-15.0	?	12.6µM*	10.2	3.0%
S=C(NCc1ccccc1)NCc1cccc(Cl)c1	-4.4	?	10µM*	?	0.0%
COc1ccc(-c2noc(CCC(=O)NC3CCCC3)n2)cc1	-8.6	-5.7%	12.3%	2.8	0.9%
COc1ccc(-c2nnc3n2N=C(c2ccccc2OC)CS3)cc1OC	·	?	42.5%	·	·
COc1ccc(CC(=O)OCC(=O)N2CCc3ccccc32)cc1OC	16.3	·	·	3.0	-2.1%
Cc1ccc(-c2cc(-c3ccc(C)cc3O)[nH]n2)cc1	9.6	7.08µM*	3.98µM*	0.5	12.8%
COC(=O)c1ccc(C(=O)NC(=S)Nc2nc3c(s2)CC(C)CC3)cc1 (stereo not drawn)	-3.7	2µM*	1µM*	0.1	-3.0%
CN1CCN(C(=O)CCN2C(=O)/C(=C/c3ccccc3Cl)SC2=S)CC1	-2.0	-0.6%	17.8µM*	14.7	-15.3%
Cc1cc(C)nc(SC2CC(=O)N(c3ccc(Cl)cc3)C2=O)n1 (stereo not drawn)	-10.0	-86.0%	14.1µM*	13.0	6.5%
O=C(N/N=C1\CC(c2ccccc2)Oc2ccccc21)c1cccnc1 (stereo not drawn)	-12.8	3.98µM*	5.62µM*	?	-5.8%
CCC(=O)c1ccc(OCC(=O)OCC(=O)c2c(N)n(C)c(=O)n(C)c2=O)cc1	-19.7	·	·	-4.4	7.2%
CCC1=C2CC[C@H]3C(=O)N(c4ccccc4)C(=O)[C@H]3[C@H]2[C@@]2(C)C(=O)N(Cc3ccccc3)C(=O)N2C1=O	·	-11.8%	-3.2%	·	·
COC(=O)N1[C@H]2CC[C@@]3(C)CC(=O)C[C@]1(C)C3c1ccccc12	·	-10.2%	-20.3%	·	·
Cc1ccc2c(C)nc(Nc3nc(CSc4nc5ccccc5[nH]4)cc(=O)[nH]3)nc2c1	7.6	5.62µM*	?	-0.2	?
CCCn1c(C(C)Nc2nc(-c3ccc(C)cc3)cs2)nc2cc(Cl)c(Cl)cc21 (stereo not drawn)	-19.4	-8.5%	11.2µM*	3.4	17.8%
Cc1ccc(S(=O)(=O)Nc2cc(C)cn(Cc3ccc(F)cc3)c2=O)cc1	-2.3	17.8µM*	?	3.8	-10.2%
COc1ccc(/C=N/NC(=O)c2ccccc2Cl)cc1CSc1nc2ccccc2s1	-7.7	12.4%	-20.9%	?	·
c1ccc(OCCn2cnc3ccccc32)cc1	-9.7	2.6%[0.365 µM]	7.6%	19.1	·
Cc1cccn2cc(-c3ccc(NC(=O)Cc4ccccc4)cc3)nc12	7.7	?	5.01µM*	2.9	0.6%
Cc1ccccc1C(=O)Nc1cccc(NC(=O)c2ccccc2[N+](=O)[O-])c1	7.6	0.4%	15.1%	1.3	4.47µM*
CCC(Oc1ccccc1)C(=O)Nc1cc(C(F)(F)F)ccc1N1CCOCC1 (stereo not drawn)	-19.6	·	·	?	-14.9%
O=C(NC1C2CC3CC(C2)CC1C3)C1CC1 (stereo not drawn)	4.0	-8.8%	31.8%	10.4	1.5%
Cc1cccc(C)c1NC(=O)NC1(C(=O)N2CCCCC2)CCCCC1	2.8	2.9%	-16.6%	3.2	-3.2%
CCOc1cc(NC(=S)Nc2cccc(C)c2)c(OCC)cc1NC(=O)CC(C)C	-13.5	20µM*	6.31µM*	14.4	·
CCN1C(=O)/C(=C2/C=Cc3cc(C)ccc3N2CC)N(C)C1=S	16.8	?	12.6µM*	-3.6	0.9%
COc1cccc(/C=N/NC(=O)c2c(C)nc3ccc(Br)cn23)c1O	5.8	2.51µM*	2.51µM*	-2.1	4.47µM*
